# Assay outcomes deposited in PubChem BioAssay by several laboratories.
# MPTP inh: permeability transition pore inhibition | isolated mouse mitochondria, Ca2+ swelling absorbance, 30 min | inhibition, % at 10 µM | 360,000 tested, 1.4% active | AID 602449;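 active means inhibition of 50% or more, scaled per plate between neutral and stimulator controls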;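 further: 0% = DMSO wells given calcium and 100% = 1 mM EGTA wells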
# HSP90 inh: blocks HSP90-mediated luciferase refolding in reticulocyte lysate. Rabbit reticulocyte lysate, luciferase refolding luminescence, 3 h. inhibition, % at 5.6 µM. 290,000 tested, 0.91% active;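 active means inhibition above the screen-wide mean plus 3 SD, computed separately per campaign, cut at about 16% in these data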;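 further: 0% = DMSO wells and 100% = 60 µM geldanamycin wells; inhibitors lower the luminescence because luciferase stays unfolded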
# HSF1 inhib: HSF1 inhibition. activity change, negative = inhibition, % at 7.5 µM (by protocol). 300,000 tested, 0.77% active. AID 2098. NIH3T3-HGL HSE-luciferase, MG132-induced, luminescence 8 h; hits give low values;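 active means more than half of replicate wells show activity change below -50%, luminescence cut by over half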;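 further: luciferase reports HSF-1 transcriptional activity via heat shock element; 0% = median of DMSO wells and -100% = zero luminescence signal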
# Platelet DG rel: modulates dense granule release in human platelets | 300,000 tested, 0.22% active | inhibition, %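 (compounds screened at 7.5 µM in platelet-rich plasma)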 | human platelet-rich plasma, SFLLRN dense granule ATP release, luminescence;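 active means mean replicate score, as percent of positive control, at or above 50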
# HSF-1 act: increases HSF-1 driven luciferase reporter signal | NIH3T3-HGL HSF-1 luciferase reporter, MG132, 8 h; 100% = twice DMSO control signal | activation, % at 9 µM | 300,000 tested, 1.7% active;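 active means mean replicate activation of at least 50% with a set share of replicates each reaching 50%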;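 further: 0% = median of the neutral control wells and 100% = twice that signal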
# dFosB act-1: mouse delta FosB homodimer activation. purified delta FosB, TAMRA-CDK5 oligo fluorescence polarization; percent of positive-control signal above neutral wells. activation, % at 25 µM. P13346. AID 493131. 340,000 tested, 0.99% active;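 active means mean activation above about 17%, with every replicate also reaching it, limit read from the data, passing the limit was not always enough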
# Target sequence (P13346 whole entry, looked up): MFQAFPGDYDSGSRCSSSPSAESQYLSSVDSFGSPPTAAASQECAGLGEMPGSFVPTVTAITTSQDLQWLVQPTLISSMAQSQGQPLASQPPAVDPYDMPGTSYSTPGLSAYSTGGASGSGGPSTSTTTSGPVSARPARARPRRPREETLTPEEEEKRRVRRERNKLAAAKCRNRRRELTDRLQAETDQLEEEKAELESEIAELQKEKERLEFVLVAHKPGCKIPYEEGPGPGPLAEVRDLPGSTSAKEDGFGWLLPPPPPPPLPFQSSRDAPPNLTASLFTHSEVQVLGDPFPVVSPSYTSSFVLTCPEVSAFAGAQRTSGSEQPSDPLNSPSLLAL
# dFosB act-2: enhances mouse delta FosB homodimer binding to DNA; purified delta FosB, TAMRA-CDK5 oligo fluorescence polarization; normalised: neutral wells 0, positive control 100; shares compounds with dFosB act-1; activation, % at 24.9 µM; 2,400 tested, under 10 active; AID 588690;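 active means highest replicate activation at or above 34% and every replicate reaching that threshold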;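 further: higher polarization means more probe DNA bound by delta FosB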
# * hit, by the source's call; ? = inconclusive; . = not tested or not shown. Only some compounds are listed: those with a hit (about 4.9% of all), similar ones and a draw of the others.
SMILES,MPTP inh,HSP90 inh,HSF1 inhib,Platelet DG rel,HSF-1 act,dFosB act-1,dFosB act-2
Cc1cc(C)cc(NC(=O)Cn2nnc(C(=O)NCc3cccs3)c2N)c1,1.5,1.1,-5.1,6.3,17.1,58.3*,3.2
C/C(=N\NC(=O)COc1ccccc1[N+](=O)[O-])c1cccc(NC(=O)c2ccncc2)c1,-0.6,-1.1,3.4,-7.2,-5.8,21.3*,3.0
O=C(Cc1ccc(NC(=O)C2CCCN(C(=O)CCc3ccccc3)C2)cc1)Nc1cccc(C(=O)N2CCCC2)c1 (configuration not stated),1.7,.,.,.,.,-6.9,.
Nc1nnc(SCc2ccc([N+](=O)[O-])cc2)s1,2.5,-5.7,6.2,4.9,17.4,-6.1,.
CC(C)(C)c1nn2cnnc2n(/N=C/c2ccc(O)cc2)c1=O,0.2,1.2,9.8,-13.8,8.2,1.4,.
O=C1NC(Cc2ccc(O)cc2)c2nc3ccc(Br)cc3c(=O)n2-c2ncccc21 (configuration not stated),0.4,.,.,.,.,.,.
COc1ccc(N(CC(=O)Nc2ccc(OC)c(Cl)c2)S(=O)(=O)c2c(C)noc2C)cc1,15.7,-3.5,8.1,6.2,-18.7,3.4,.
Cc1nnnn1/C(=C\c1ccccc1)C(=O)OCC(=O)Nc1cccc(S(=O)(=O)N(C)C)c1,-1.3,.,.,.,.,-1.4,.
CN1CCN(C(=O)c2cc(COc3ccccc3)on2)[C@@H](c2ccccc2)C1,0.0,2.7,29.6,5.0,36.0,-11.2,.
CN(C)c1nc(N/N=C\c2ccc(Cl)c([N+](=O)[O-])c2)nc(Nc2ccc(F)cc2)n1,6.1,0.6,1.1,4.4,15.6,118.3*,-16.6
CS(=O)(=O)c1ccc(C(=O)Nc2ccc(N3CCOCC3)cc2)c(Cl)c1,-1.9,-2.7,-2.2,-4.9,12.1,-2.4,.
COc1ccc(C(=O)N/N=C/c2cn[nH]c2-c2ccc(OC)cc2OC)cc1,0.5,-2.1,-0.8,9.5,3.2,17.2*,3.9
COc1ccc2cc(C(=O)Nc3ccc(Cl)cc3)sc(=O)c2c1OC,19.7,-2.3,.,-7.0,.,70.7*,5.4
N#C/C(=C\c1c(N2CCN(Cc3ccccc3)CC2)nc2ccccn2c1=O)S(=O)(=O)c1ccccc1,0.2,-0.7,-3.5,5.5,-5.5,32.3*,2.7
O=C(N/N=C/c1ccc(OC(=O)c2cccs2)cc1)c1ccc(F)cc1,7.9,-3.9,4.2,4.7,27.1,33.2*,-0.7
COC(=O)c1sc(NC(=S)NC(=O)c2ccccc2F)nc1C,1.1,-0.7,14.3,-1.8,23.7,-8.1,.
CNC(=O)c1[nH]nc2c1CCc1ccccc1-2,0.1,-2.9,-3.5,0.0,5.5,-11.6,.
CC1Nc2ncnc(N3CCc4ccccc4C3)c2N(Cc2ccc(Br)cc2)C1=O (configuration not stated),-0.7,.,22.3,-1.6,19.2,51.0*,-1.3
Cc1c(Cc2ccccc2)sc(NC(=O)c2ccco2)c1C(N)=O,-0.8,-3.4,8.0,-1.3,31.3,21.2*,2.7
COc1ccc2cc(C(=O)Nc3ccc(F)cc3)sc(=O)c2c1OC,5.2,-0.2,2.9,2.7,11.5,33.5*,1.3
Cc1cc(C)c(C)c(C(=O)COC(=O)CNC(=O)CN2C(=O)c3ccccc3C2=O)c1C,0.2,2.6,-8.7,1.2,-4.4,43.2*,?
COc1ccc(CNC(=O)C[C@@H]2CC[C@@H](NS(=O)(=O)c3cccc(OC)c3)[C@@H](CO)O2)cc1,1.0,.,.,.,.,.,.
CCOC(=O)N1CCC(NC(=O)c2ccc3c(c2)N(CC)CCS3)CC1,-2.1,-3.1,-0.7,-1.5,26.4,-11.3,.
OC(c1ccccc1)c1ccccc1CN1CCCNC1=S (configuration not stated),0.3,.,.,.,.,.,.
COc1ccc(/C=N/NC(=O)c2[nH]nc3c2CCc2ccccc2-3)cc1OC,3.0,2.9,-6.8,0.6,-1.4,88.1*,3.0
Cc1cccc(OCCCCn2c(CO)nc3ccccc32)c1,1.0,-0.5,1.5,3.0,-7.3,2.5,.
COc1ccccc1NC(=O)/C(=C/c1cccc([N+](=O)[O-])c1)c1ccccc1,-0.1,-1.4,1.7,-2.5,19.1,1.5,.
COc1ccc(-c2nc(C#N)c(NCc3ccc(C)cc3)o2)cc1OC,1.8,-4.2,3.3,7.4,16.9,-2.3,.
CCc1ccccc1NC(=O)c1nnn(CC(=O)Nc2cccc(C)c2C)c1N,-1.3,3.5,0.5,-5.5,-7.1,42.4*,-8.2
